Data as given in the supplement of paper PMC10338343.
± gives the standard deviation.

Tested on: MILI (PIWIL2) piRISC loaded with piRNA #1 (26 nt);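 also: 1 nM active piRISC with 0.1 nM target library at 33 °C single turnover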
Experiment: pre-steady-state target cleavage rate (min^-1); guide: piRNA #1 5'p-UGAGGUAGUAGGUUGUAUAGUAUCCA; higher = faster piRNA-guided slicing of the target
Details: auxiliary factor: 500 nM mouse GTSF1
In short: (§1)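 In HEPES–potassium acetate buffer at 33 °C, […] transcribed, DNA-blocked target RNA library was mixed with 1 nM active affinity-purified piRISC carrying one synthetic guide, with or without 500 nM GTSF1 partner protein, for 0–8 or 0–960 min. Uncleaved targets were sequenced and normalised to depth and to weakly complementary targets; three trials were pooled and k3 was capped at 0.0001 min^-1. The pre-steady-state cleavage rate followed from a burst-and-steady-state fit.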

Row | Sequence | pre-steady-state target cleavage rate
1 | GGAGACGUUACAAUACAACCUACUACCUCA | 0.163 ± 0.015
2 | GGAGACGAGUACUAUACAACCUACUACCUCA | 0.176 ± 0.014
3 | GGAGACCUAUCUAUACAACGUACUACCACA | 0.0153 ± 0.0035
4 | GGAGAGGAUACUAAACAACCUACUACCUCA | 0.174 ± 0.012
5 | GGAGACGAUACUAACAACCUACUACCUCA | 0.173 ± 0.012
6 | GGAGUGGAUACUAUACAACCUACUACCUCU [g2:g26:cont:t1U] | 0.231 ± 0.019
7 | GGAGAGGAUACUAUACAACCUACUAGCCUCA | 0.123 ± 0.02
8 | GGAGACCUAUCUAUACAACCUACUACCUCU [g2:g20:cont:t1U] | 0.0927 ± 0.011
9 | GGAGACGAUACUAUACAACGAACUACCUCA | 0.00414 ± 0.0015
10 | GGAGACCAUACUAUACAUCCUACUACCACA | 0.279 ± 0.028
11 | GGAGACCUAUGAUCACAACCUACUACCUCA | 0.00534 ± 0.0024
12 | GGAGACCAUGACUAUACAACCUACUACCUCA | 0.142 ± 0.021

Tested on: EfPiwi piRISC loaded with piRNA #1 (26 nt)
Experiment: pre-steady-state target cleavage rate (min^-1); auxiliary factor: 500 nM Ephydatia muelleri Gtsf1; guide: piRNA #1 5'p-UGAGGUAGUAGGUUGUAUAGUAUCCA; MIWI and MILI are mouse PIWI proteins and EfPiwi is from a freshwater sponge; tags in brackets are library labels; higher = faster piRNA-guided slicing of the target
Details: not given
In short: as §1

Row | Sequence | pre-steady-state target cleavage rate
13 | GGAGACCUUACUAUACAACCUACUAGCUCA | 0.00255 ± 0.0017
14 | GGAGACCUAUGAUAUGUUCCUACUCCCUCA | < 0.0001
15 | GGAGACGUUACAAUACAACCUACUACCUCA | 0.0105 ± 0.0045
16 | GGAGACGAGUACUAUACAACCUACUACCUCA | 0.0147 ± 0.0053
17 | GGAGACCUAUCUAUACAACGUACUACCACA | 0.00343 ± 0.0031
18 | GGAGACGAUACUAUACAACCUACUCACCUCA | 0.00418 ± 0.0019
19 | GGAGAGGAUACUAAACAACCUACUACCUCA | 0.00787 ± 0.0036
20 | GGAGACCAUACUAUACAACCUGACUACCUCA | 0.00545 ± 0.0032
21 | GGAGACCAUACUAUACAACACUACUACCUCA | 0.00469 ± 0.0037
22 | GGAGUGGAUACUAUAGAACCUACUAGCUCA | 0.00232 ± 0.0015
23 | GGAGAGGUUACAAUACAACCUACUACCUCA | 0.00504 ± 0.0035
24 | GGAGACGAUACUAACAACCUACUACCUCA | 0.00704 ± 0.0045
25 | GGAGAGGAUACUAUACAACCUUCUUCCUCA | 0.00382 ± 0.0025
26 | GGAGACGAUACUAUAUCAACCUACUACCUCA | 0.0198 ± 0.0082
27 | GGAGUGGAUACUAUACAACCUACAACCACA | 0.00247 ± 0.0019
28 | GGAGUGGAUACUAUACAACCUACUACCUCU [g2:g26:cont:t1U] | 1.05 ± 0.27
29 | GGAGAGGAUACUAUACAACCUACUUCGUCA | 0.00697 ± 0.0031
30 | GGAGAGGAUACUAUACAACCUACUAGCCUCA | 0.00421 ± 0.0018
31 | GGAGAGGAUACUAUACAACCAACUUCCUCA | 0.00313 ± 0.0024
32 | GGAGAGGAUACUAUACAUCCUACUAGCUCA | 0.00277 ± 0.0019

Row | Sequence | pre-steady-state target cleavage rate
33 | GGAGAGGAUACUAUACAACCUACUCCUCA | 0.00473 ± 0.0025
34 | GGAGACGAUACUAUACAACCUUCUUCCUCA | 0.0037 ± 0.0019
35 | GGAGAGGAUACUAUACAACCUAGUACGUCA | 0.0044 ± 0.0019
36 | GGAGUGGAUAGUAUACAACCUUCUACCUCA | 0.00338 ± 0.0021
37 | GGAGAGGAUACUAUACAGACCUACUACCUCA | 0.00626 ± 0.0046
38 | GGAGACCUAUCUAUACCAACCUACUACCUCA | 0.00573 ± 0.0036
39 | GGAGACCUAUCUAUACAACCUACUACCUCU [g2:g20:cont:t1U] | 0.993 ± 0.45
40 | GGAGACCUAUGAUAUCAACCUACUUCCACA | < 0.0001
41 | GGAGACGAUACUAUACAACGAACUACCUCA | 0.00251 ± 0.0024
42 | GGAGAGGAUACUAUUCAACCUAGUACCUCA | 0.00256 ± 0.0017
43 | GGAGACGAUACUAUACAACCUUCUAGCUCA | 0.00455 ± 0.0027
44 | GGAGAGGAUACUAUUCAAGCUACUACCUCA | 0.00323 ± 0.002
45 | GGAGACCUUACUAUACAACACUACUACCUCA | 0.0118 ± 0.0053
46 | GGAGACCAUACUAUACAUCCUACUACCACA | 0.00302 ± 0.0024
47 | GGAGUGGAUACUAUACAACCUACUACCUUA | 0.276 ± 0.095
48 | GGAGACGUUACUAUACAACCUACAACCUCA | 0.00216 ± 0.0017
49 | GGAGAGGAUACUAUUCAUCCUACUACCUCA | 0.00619 ± 0.0034
50 | GGAGUGGAUACUAUACAACCUACUAGCACA | 0.00246 ± 0.0018
51 | GGAGACCUAUGAUCACAACCUACUACCUCA | 0.00429 ± 0.0038
52 | GGAGACCAUGACUAUACAACCUACUACCUCA | 0.0764 ± 0.029
